Potency and outcome data for 17 molecules are collected here from PubChem BioAssay (NCATS).

Test [1] in a line: qHTS to identify inhibitors of the type 1 interferon - major histocompatibility complex class I in skeletal muscle: primary screen against the NCATS LOPAC collection (AID 1347405).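 Note: human myoblasts with HiBiT tag on endogenous HLA-B stimulated by IFN-beta; lytic HiBiT luminescence reporting HLA-B protein level.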 Note: potency is the fitted concentration of half-maximal effect. In outline:
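IFN-beta-stimulated (4 ng/ml) HLA-B HiBiT knock-in myoblasts, compound-treated 24 hrs up to 46 uM final; signal via LgBiT complementation and furimazine luminescence.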

Test [2] is described as follows: Vero-766 cells viability qHTS against the NCATS CANVASS Library: Counterscreen for Zika virus inhibition assay (AID 1347394). Note: nearly all actives have a fitted effect of over 60% in size. Note: potency is the fitted concentration of half-maximal effect. In outline: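 CellTiter Glo luminescence measured cytotoxicity after 72 h at 37C in uninfected Vero 766 cells, plated at 1000 cells/well. Compounds were applied in an 11-point series. Wells without cells defined 100% inhibition.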
Test [3] in a line: Viability qHTS for inhibitors of the SERCaMP assay screened against the NCATS CANVASS Library (AID 1347400). Note: nearly all actives have a fitted effect of over 70% in size. Note: potency is the fitted concentration of half-maximal effect. In outline:
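Measures loss of viability in SERCaMP reporter SH-SY5Y cells treated for 48 h with compounds; luminescent ATP detection by CellTiter-Glo.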
A general note: In qHTS, concentration-response curves come from the screen itself.

A short description of test [4]: Redox Reaction Profiling qHTS: Assay Interference Panel against the NCATS CANVASS Library (AID 1347401). In outline: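 Redox-cycling liability assessed as DTT-driven conversion of resazurin (5 uM, with 200 uM DTT, HEPES pH 7.3) to fluorescent resorufin. Fluorescence at 525/598 nm measured initially and after 15 min dark incubation.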
A short description of test [5]: qHTS for inhibitors of adenylyl cyclases using a fission yeast platform: a pilot screen against the NCATS LOPAC library (AID 1347410). In outline: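 GFP from fbp1-GFP reporter, read by Acumen laser cytometry, indicates AC inhibition in fission yeast expressing AC9, GNAS and PDE4D2. Cells grown 18 h in the dark at 30C with compounds, final up to 57 uM.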
A short description of test [6]: qHTS for inhibitors of Wild type Zika virus screened against the NCATS CANVASS Library (AID 1347396).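 Note: ATP luminescence of surviving cells so rescue from viral cell killing; series mostly up to about 46 µM.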 From the text: Natural products and their derivatives continue to be wellsprings of nascent therapeutic potential. However, many laboratories have limited resources for biological evaluation, leaving their previously isolated or synthesized compounds largely or completely untested. To address this issue, the Canvass library of natural products was assembled (https://tripod.nih.gov/canvass), in collaboration with academic and industry researchers, for quantitative high-throughput screening (qHTS) across a diverse set of cell-based and biochemical assays. […] The library was formatted into 1536-well plates and evaluated in 50 qHTS (in an 11-pnt concentration series) bioassays with broad scope of disease-relevant mechanisms. The resulting data set from 50 different assays was then systematically analyzed to identify overall trends and specific natural products with interesting biological activities. […]
Zika virus infection assay protocol: 1. […] In a biosafety cabinet, the desired MOI Zika virus was calculated and 2 uL of 2.5x Zika virus was dispensed into columns 1, 2 and 5 - 48 using the Multidrop Combi dispenser. […] Luminescence signal was obtained via the ViewLux plate reader (Perkin Elmer) using the clear emission filter and 1x binning, 2 seconds exposure settings.

The target in test [7] is Protein phosphatase 1D (Homo sapiens) (UniProt O15297). In words: RapidFire Mass Spectrometry qHTS Assay for Modulators of WT P53-Induced Phosphatase 1 (WIP1) (AID 1347424).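 Note: amount of dephosphorylated VEPPL-S-QETFS peptide product formed by WIP1; series mostly up to about 63 µM.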 In outline: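 RapidFire mass spectrometry measured dephosphorylated peptide after 5 min room-temperature reaction of 2 uM VEPPL-pS-QETFS with 10 nM WIP1 (50 mM Tris-HCl pH 7.5, 30 mM MgCl2, 0.1 mM EGTA, BSA), following 1 hr compound preincubation; 1 uM isotope-labelled product standard.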
Chain of Protein phosphatase 1D (Homo sapiens) (O15297 whole entry, looked up): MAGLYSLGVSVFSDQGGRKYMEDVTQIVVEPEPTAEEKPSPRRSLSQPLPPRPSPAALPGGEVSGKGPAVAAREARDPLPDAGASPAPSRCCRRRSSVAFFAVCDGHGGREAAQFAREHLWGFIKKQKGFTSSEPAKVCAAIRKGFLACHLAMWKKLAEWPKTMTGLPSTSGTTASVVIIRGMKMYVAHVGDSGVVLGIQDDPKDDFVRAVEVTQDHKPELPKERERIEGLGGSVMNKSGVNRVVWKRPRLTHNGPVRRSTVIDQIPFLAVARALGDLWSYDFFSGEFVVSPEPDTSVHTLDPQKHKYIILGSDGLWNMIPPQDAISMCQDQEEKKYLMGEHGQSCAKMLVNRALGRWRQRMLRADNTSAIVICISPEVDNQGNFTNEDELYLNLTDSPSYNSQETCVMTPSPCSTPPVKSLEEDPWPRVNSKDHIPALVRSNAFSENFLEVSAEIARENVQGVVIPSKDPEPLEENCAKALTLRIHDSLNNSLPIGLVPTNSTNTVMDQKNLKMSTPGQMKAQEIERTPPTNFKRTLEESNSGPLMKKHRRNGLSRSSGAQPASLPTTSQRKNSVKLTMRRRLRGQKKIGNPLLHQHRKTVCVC

Test [8] has the same target. Nature of the test: Rhodamine-PBP qHTS Assay for Modulators of WT P53-Induced Phosphatase 1 (WIP1) (AID 1347425). In outline: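 Read-out: Rhodamine-PBP fluorescence (ex 525/em 598 nm) for released Pi, read each minute for 11 min after adding 10 uM VEPPL-pS-QETFS; signal taken as f1 minus pre-substrate f0. Enzyme 5 nM WIP1 with 1 hr room-temperature compound preincubation.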

Test [9] can be described thus: qHTS to identify inhibitors of the type 1 interferon - major histocompatibility complex class I in skeletal muscle: primary screen against the NCATS Pharmaceutical Collection (AID 1347407).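 Note: luminescence of HiBiT knocked into endogenous HLA-B as interferon-induced MHC class I level.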 In outline: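 Compounds […] were added to CRISPR-engineered HLA-B-HiBiT C25cl48 human myoblasts with 4.0 ng/ml IFN-beta. After 24 hrs at 37 C, cells were lysed and HiBiT luminescence measured.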

Molecules are shown by their SMILES. Results filed as inconclusive are left out. Where a call stands in place of a potency, no number is given. Calls of active or inactive are those of the source. Calls come from the whole dose curve; as a rule, active = well fitted curve in the direction sought with a large enough effect; inconclusive = small, poorly fitted or top-dose-only effect, or another doubt; inactive = no such curve, though single readings can be large; an effect the other way counts as inactive or inconclusive.

Take `CCC(CO)Nc1nc(NCc2ccccc2)c2ncn(C(C)C)c2n1` (stereo unspecified): the Potency in test [1] is 15.8 µM (active).

For `O=C1NC(O)=NC1(c1ccccc1)c1ccccc1`, the Potency entry in test [1] was “inactive”.

Consider `CC1(C)CCC=[N+]1[O-]`, for which the Potency result in test [1] was “inactive”.

Take `OCC1O[C@H]([S-])[C@H](O)[C@@H](O)[C@@H]1O.[Au+]` (stereo partly specified): in test [1], the Potency was 17.8 µM (active).

For `Nc1ncnc2c1ncn2[C@@H]1O[C@H](COP(=O)(O)CP(=O)(O)OP(=O)(O)O)[C@@H](O)[C@H]1O`, the Potency entry in [1] was “inactive”.

Turning to `CSc1ccccc1N1CCN(CCCCCC(=O)NC2CCCc3ccccc32)CC1` (stereo unspecified), the Potency result in test [1] was “inactive”.

For the molecule `Nc1ccn([C@@H]2O[C@H](CO)[C@@H](O)[C@@H]2O)c(=O)n1`, the Potency result in test [1] is “inactive”.

`NS(=O)(=O)c1ccc(-n2nc(C(F)(F)F)cc2-c2ccc(Cl)cc2)cc1`: the Potency entry in test [1] was “inactive”.

With `Cc1cc(NC2CCCCC2)nc(-n2nc(C)cc2C)n1`, the Potency result in [1] was “inactive”.

With `NCCCCCCCCCCN`, in test [1], the Potency result was “inactive”.

With `Cn1cc(C2=C(c3ccc(Cl)cc3Cl)C(=O)NC2=O)c2ccccc21`, the Potency result in test [1] was “inactive”.

Consider `O=c1cc(-c2ccccc2)oc2c(O)c(O)ccc12`, for which the figures for the Potency in [2] and in test [3] were 23.4 µM (active) and 34 µM (active), respectively. Besides, the outcome in test [4] and in test [5] was inactive. In addition, in test [1], the Potency entry is “inactive”.

As for `CN1CCc2cc(NC(=O)Nc3cccnc3)ccc21`, the Potency entry in [1] was “inactive”.

Take `O=C(O)c1cc(O)c(O)c(O)c1`: the Potency result in test [2], in test [3] and in test [7] was “inactive” in each case. The molecule was classed as inactive in test [6], in test [4] and in test [8].

For the molecule `CN(CCCOc1ccc(Cc2ccccc2)cc1)CCC(=O)O`, the Potency result in test [1] was “inactive”. In addition, the molecule was classed as inactive in [5].

For `Nc1ccn([C@H]2O[C@H](CO)[C@@H](O)C2(F)F)c(=O)n1`, the Potency result in [1] was “inactive”.

`CN1CC(=O)N/C1=N/C(=O)Nc1cccc(Cl)c1`: the Potency result in test [1], in test [9] and in test [7] was “inactive” in each case. Moreover, the result in test [5] and in test [8] was inactive.
